# In PubChem BioAssay AID488969 (Vanderbilt High Throughput Screening Facility, 2010):
# In all, about 110,000 compounds were measured (“z-score”: median about -0.1, highest 2% from about 2 on). For the sample, the highest values were picked, then their nearest neighbours and some compounds at random. Activity calls are given as the source filed them.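 How the source made its calls: active means z-score in the third read window above 3 or below -3; inactive means the rest.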
# Target: Metabotropic glutamate receptor 8 (Rattus norvegicus) (UniProt P70579)
# Assay: rat mGluR8 modulators via GIRK flux, primary screen, cell-based, thallium flux, HTS (AID 488969)
# Details: HEK293 rat mGluR8, GIRK (G protein-gated inwardly rectifying potassium channel) thallium flux, FluoZin2; at 10 µM; stronger effect = higher value; submaximal glutamate (EC20) added with thallium
# Chain of Metabotropic glutamate receptor 8 (Rattus norvegicus) (P70579 whole entry, looked up): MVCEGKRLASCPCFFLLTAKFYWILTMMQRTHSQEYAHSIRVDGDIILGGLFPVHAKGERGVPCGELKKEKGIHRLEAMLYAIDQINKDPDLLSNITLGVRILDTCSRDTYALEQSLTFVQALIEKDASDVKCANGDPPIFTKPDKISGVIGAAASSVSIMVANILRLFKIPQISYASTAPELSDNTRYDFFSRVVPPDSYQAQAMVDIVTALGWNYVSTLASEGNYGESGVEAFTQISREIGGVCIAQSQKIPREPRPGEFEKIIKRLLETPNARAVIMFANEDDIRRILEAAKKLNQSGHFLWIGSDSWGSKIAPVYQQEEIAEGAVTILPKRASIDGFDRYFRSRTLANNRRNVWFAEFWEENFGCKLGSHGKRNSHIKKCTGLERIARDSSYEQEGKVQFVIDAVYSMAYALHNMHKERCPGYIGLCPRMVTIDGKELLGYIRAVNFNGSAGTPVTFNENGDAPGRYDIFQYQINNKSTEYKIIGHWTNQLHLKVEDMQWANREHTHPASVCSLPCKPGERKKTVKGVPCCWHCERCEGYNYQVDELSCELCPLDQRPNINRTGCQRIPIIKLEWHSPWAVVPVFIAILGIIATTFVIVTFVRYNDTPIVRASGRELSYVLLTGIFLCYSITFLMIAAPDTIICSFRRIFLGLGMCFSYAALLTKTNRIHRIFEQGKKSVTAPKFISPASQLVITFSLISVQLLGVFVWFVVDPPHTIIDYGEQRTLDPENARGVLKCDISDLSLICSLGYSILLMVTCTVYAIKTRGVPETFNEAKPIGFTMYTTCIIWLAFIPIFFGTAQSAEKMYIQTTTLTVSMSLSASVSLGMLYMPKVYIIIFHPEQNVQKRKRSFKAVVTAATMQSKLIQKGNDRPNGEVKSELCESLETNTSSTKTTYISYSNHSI
row,SMILES,z-score
1,CCc1ccccc1N1C(=O)c2ccccc2S1(=O)=O,-0.409
2,COc1nccnc1NS(=O)(=O)c1ccc(N=Cc2c(C)[nH]n(-c3ccccc3)c2=O)cc1,-0.188
3,O=C1CC(c2ccccc2)=Nc2ccccc2N1,-0.0288
4,Cc1c(NC(=O)CCC(=O)N2CCCCC2)c(=O)n(-c2ccccc2)n1C,-0.244
5,CC(C)NC(=O)c1nc2ccccc2s1,3.05 (active)
6,Cc1nc2ccc(S(=O)(=O)NCC(=O)N3CCOCC3)cc2s1,-0.0788
7,Cc1ccnc(N(C(=O)c2cccs2)C(=O)c2cccs2)c1,-0.0449
8,O=S(=O)(c1ccccc1Cl)N1CCCC1c1nc(-c2ccc(Cl)cc2)no1 (stereo unspecified),0.14
9,COc1ccccc1C(c1nnnn1CCc1ccccc1)N1CCCCCC1 (stereo unspecified),2.68
10,CCN(CC)C(=S)NC(=O)c1ccc(Cl)cc1Cl,2.95
11,COC(=O)c1ccc(NC(=S)NC2CCCCC2)cc1,0.1
12,COc1ccc(NC(=S)N2CCN(C/C=C/c3ccccc3)CC2)cc1,-0.821
13,Cc1ccc(S(=O)(=O)CC(=O)c2ccc(C)c([N+](=O)[O-])c2)cc1,-0.799
14,CCOc1ccc(S(=O)(=O)Nc2ccccc2C(=O)N/N=C/c2c(OC)ccc3ccccc23)cc1,-0.58
15,Cc1sc(NC(=O)c2ccco2)c(CN2CCN(c3ccccc3)CC2)c1C,-0.213
16,CC12CCC(C(=O)N(NC(=O)c3ccccc3Cl)C1=O)C2(C)C (stereo unspecified),0.00342
17,CCCN(CCC)c1nc2ccccc2nc1C(C#N)C(=O)OC(C)COC (stereo unspecified),-3.86 (active)
18,Cn1nnnc1SCc1nnc(-c2ccc(Cl)cc2)o1,2.68

row,SMILES,z-score
1,Cc1ccc(NC(=O)CN2CCC(C(=O)c3ccc4c(c3)OCCO4)CC2)cc1,-0.152
2,COc1cccc(/C=N/n2c(-c3cccs3)n[nH]c2=S)c1,3.25 (active)
3,C=CCCC(=O)Nc1nc(C)c(-c2csc(Nc3ccc(Cl)cc3Cl)n2)s1,-0.203
4,Cc1ccc(N(C(=O)c2csnn2)C(C(=O)NC(C)(C)C)c2ccncc2)cc1 (stereo unspecified),-0.134
5,Cc1c(Cl)cccc1NC(=S)N1CCN(Cc2ccc3c(c2)OCO3)CC1,0.334
6,O=C(CSc1nc2c(sc3ccccc32)c(=O)n1Cc1ccccc1)NCC1CCCO1 (stereo unspecified),0.199
7,CC(CN1CCCCC1)OC(=O)c1ccc(Cl)cc1Cl (stereo unspecified),2.27
8,CC(/C=N/NC(=O)c1ccncc1)=C\c1ccccc1,0.474
9,O=C(NCc1cccs1)Nc1cccc(Cl)c1,0.43
10,CCNC(=S)NN(c1ccccc1)c1ccccc1,0.837
11,COC(=O)c1ccc(CSc2nnc(NC(=O)C3CC(=O)N(c4ccc5c(c4)OCCO5)C3)s2)cc1 (stereo unspecified),0.162
12,CC1CCC(n2c(=S)[nH]c3ccccc3c2=O)CC1 (stereo unspecified),8.55 (active)
13,CCC(C)NC(=O)CCc1c(C)nc2nc(-c3cc(OC)cc(OC)c3)nn2c1C (stereo unspecified),-0.148
14,Cc1ccccc1C(=O)Nc1nncs1,-0.0319
15,Cc1ccc(N2CN=C(c3ccccc3)NC2=S)cc1,0.328
16,Cc1ccc(S(=O)(=O)N2CCOCC2)cc1C(=O)OCC(=O)Nc1ccc2c(c1)OCO2,-0.412
17,COc1ccc(CCNC2=NCC(C)S2)cc1 (stereo unspecified),0.0523
18,O=C(CNC(=O)c1ccccc1F)N/N=C/c1cc(Br)ccc1OC(=O)/C=C/c1ccco1,-0.338
